The values that follow come from PubChem BioAssay AID1851 (National Center for Advancing Translational Sciences (NCATS), 2009).

The structures appear in SMILES notation. Screen size: about 16,000 compounds; about 5,800 (36%) were called active. Roughly 23% stayed inconclusive and do not appear here. Calls follow the shape of the dose curve; as a rule, active = well fitted curve in the direction sought with a large enough effect; inconclusive = small, poorly fitted or top-dose-only effect, or effect the other way; inactive = no such curve, though single readings can be large or run the other way. The list shows a part of the results.
% is scaled to controls: 0 for no effect and ±100 for the full control effect.

Sequence of Cytochrome P450 2C19 (Homo sapiens) (P33261 whole entry, looked up): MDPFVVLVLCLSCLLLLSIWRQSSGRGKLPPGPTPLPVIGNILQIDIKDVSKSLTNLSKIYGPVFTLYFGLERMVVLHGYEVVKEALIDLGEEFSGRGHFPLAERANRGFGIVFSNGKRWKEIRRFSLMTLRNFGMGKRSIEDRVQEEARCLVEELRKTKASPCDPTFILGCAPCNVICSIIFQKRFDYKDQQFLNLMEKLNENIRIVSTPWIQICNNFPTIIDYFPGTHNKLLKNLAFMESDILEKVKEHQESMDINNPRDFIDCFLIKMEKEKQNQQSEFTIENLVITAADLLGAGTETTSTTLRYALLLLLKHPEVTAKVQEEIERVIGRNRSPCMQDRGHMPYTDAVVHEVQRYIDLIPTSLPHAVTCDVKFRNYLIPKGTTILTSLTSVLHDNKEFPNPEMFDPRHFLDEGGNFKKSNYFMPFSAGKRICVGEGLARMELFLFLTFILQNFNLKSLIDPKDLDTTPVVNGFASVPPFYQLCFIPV

The experiment concerns the target Cytochrome P450 2C19 (Homo sapiens) (UniProt P33261). Kind of experiment: Cytochrome panel assay with activity outcomes. The following applies: recombinant CYP, pro-luciferin dealkylation, luminescence, p450-cyp2c19; series mostly up to 57.1 µM.
As for `COc1ccc(-n2c(=O)c(C)nc3cnc(N(C)C)nc32)cc1`, the AC50 result was “inactive”.
For `COc1cccc(-c2ccc3ncnc(NCc4cccs4)c3c2)c1`, the AC50 was 10 µM (active).
The same measure, in the same setting: the result for `COc1ccc(OC)c(S(=O)(=O)N2CCC(C(=O)NCCc3ccccc3)CC2)c1` reads “inactive”; that for `CN1CCC(=NNC(=O)CSCc2ccccc2)CC1`, 17.8 µM (active); that for `CC(C)NC(=O)N1CCC2(CC1)CCN(C(=O)c1ccco1)CC2`, “inactive”.
On to `Cc1ccc(NC(=O)CC2CS(=O)(=O)CC2CC(=O)Nc2ccc(C)c(C)c2)cc1C` (stereo unspecified), for which the AC50 result was “inactive”.
`CCc1cc2c(nc1CC)CCN(CC/C(C)=N/OC[C@@H](C)[C@H](OCc1ccccc1)C(C)C)C2`: the activity, negative = inhibition is -15.6% [at 11.4 µM] (inactive).
Regarding `CC(=O)NCCNc1ncncc1-c1ccccc1C(F)(F)F`, the AC50 result is “inactive”.
With `C[C@@H](Cc1ccccc1)Nc1ncnc2c1ncn2[C@@H]1O[C@@H](CO)[C@H](O)[C@@H]1O`, the AC50 result is “inactive”.
The same measure, in the same setting: the same measure for `Cc1cc(C)cc(NC(=O)CCc2nc3ccccc3[nH]2)c1`: 1.58 µM (active).
In the case of `Cc1cc2c(cc1C)NC1=C(N2)O[C@H](c2c[nH]c3ccc(COc4ccccc4)cc23)C1=O`, the half-maximal activity concentration (AC50) was 0.501 µM (active).
For `Cc1nc2cnc(N3CCN(C)CC3)nc2n(Cc2cccs2)c1=O`, the AC50 result was “inactive”.
For the compound `COc1ccc(C[C@@H]2c3cc(OC)c(OC)cc3CC[N@+]2(C)CCC(=O)OCCCCCOC(=O)CC[N@@+]2(C)CCc3cc(OC)c(OC)cc3[C@H]2Cc2ccc(OC)c(OC)c2)cc1OC`, the activity, negative = inhibition was -12.9% [at 25.6 µM] (inactive).
The same measure, in the same setting: the result for `C/C(CCN1CCc2nc(-c3ccccc3)c(-c3ccccc3)cc2C1)=N\O[C@@H](C)CN1CCCc2nc(C)c(C)cc21` reads -28.4% [at 11.4 µM] (inactive).
In the case of `Cc1c(-c2ccc(O)cc2)nn(-c2ccc(O)cc2)c1-c1ccc(OCCN2CCCCC2)cc1`, the AC50 entry was “inactive”.
The same measure, in the same setting: the result for `Cc1ccc(CSc2nnc(-c3ccncc3)n2CC2CCCO2)cc1` (stereo unspecified) reads 4.47 µM (active).
As for `O=C(O)c1ccc(Nc2ccnc3cc(Cl)ccc23)cc1O`, the activity, negative = inhibition is -17.2% [at 11.4 µM] (inactive).
Consider `Nc1ncnc2c1ncn2[C@H]1O[C@@H](C(=O)OCCO)[C@@H](O)[C@H]1O`, for which the activity, negative = inhibition was 4.2% [at 11.4 µM] (inactive).
Still for that read-out and setting: the result for `Clc1ccc2c(NCCNc3ccnc4cc(Cl)ccc34)ccnc2c1` reads -22.5% [at 11.4 µM] (inactive).
For `O=c1cc(-c2ccc(O)cc2)oc2cc(O)cc(O)c12`, the half-maximal activity concentration (AC50) is 7.94 µM (active).
Still for that read-out and setting: the same measure for `CC(C)C(NC(=O)C12CC3CC(CC(C3)C1)C2)C(=O)NC1=NCCS1` (stereo unspecified): 10 µM (active).
For `Cn1ccnc1C[C@@](C)(O)c1ccccc1`, the activity, negative = inhibition is -6.82% [at 11.4 µM] (inactive).
`CC(C)(C)c1ccc(OC(=O)Nc2ccc(O)c(C(=O)O)c2)cc1`: the activity, negative = inhibition was 41.8% [at 11.4 µM] (inactive).
Regarding `COc1ccccc1C1=NOC(COC(=O)c2ccc3ccccc3n2)C1` (stereo unspecified), the AC50 was 15.8 µM (active).
Still for that read-out and setting: the same measure for `CCCCNC(=O)Cc1coc2ccc3ccccc3c12`: 3.16 µM (active).
The same measure, in the same setting: the same measure for `O=C(Nc1ccc(S(=O)(=O)N2CCCC2)cc1)c1ccc(CN2CCOCC2)cc1`: “inactive”.
As for `Cc1cc2nnc(SCC(=O)OC(C)C)n2c2ccccc12`, the AC50 was 7.94 µM (active).
The same measure, in the same setting: the result for `CCOC(=O)C1CCN(Cc2cnc(Oc3ccc(OC)cc3)s2)CC1` reads 7.94 µM (active).
The same measure, in the same setting: the result for `N#Cc1cccc(NC(=O)N2CCCC3(CCN(C(=O)c4cc(C(F)(F)F)cc(C(F)(F)F)c4)CC3)C2)c1` reads “inactive”.
With `O=C(OCc1nc2ccccc2s1)c1ccc(Br)s1`, the concentration at half-maximal activity (AC50) was 0.447 µM (active).
Same read-out and setting: the result for `Cc1ccc(N(Cc2ccccc2)Cc2ccccc2)cc1` reads 2 µM (active); that for `Cc1ccc(-n2nc(C)c3c2OC(N)=C(C#N)C3c2ccco2)cc1` (stereo unspecified), 8.91 µM (active); that for `CC(=O)NCCc1c(Cc2ccccc2)[nH]c2ccccc12`, 25.1 µM (active).
In the case of `Cc1cccc(C(CC(=O)N2CCCC2)c2ccccc2)c1O` (stereo unspecified), the half-maximal activity concentration (AC50) is 1.41 µM (active).
On the same count and under the same terms, the same measure for `Cc1ccc(NC(=O)N(Cc2ccco2)C(C)c2ccco2)cc1C` (stereo unspecified): 5.62 µM (active).
On the same count and under the same terms, the same measure for `CCN1CCc2nc(NC(=O)c3ccc4c(c3)OCCO4)sc2C1`: 15.8 µM (active); for `COc1ccc(C(=O)NNC(=S)NC(=O)c2ccco2)cc1`: “inactive”.
Same read-out and setting: the same measure for `Cc1cccc(NC(=O)Cn2cccc2)c1`: 15.8 µM (active); for `CCCC(C(=O)Nc1nccs1)c1ccccc1` (stereo unspecified): 3.16 µM (active).
As to `Cc1cc(C)nc(Nc2ncc(O)n2-c2ccccc2)n1`, the AC50 result was “inactive”.
Consider `CC(=O)NCCNc1nc(-c2ccc(N(C)C)cc2)nc2ccccc12`, for which the AC50 entry is “inactive”.
Still for that read-out and setting: the result for `COCC(=O)N1CCC2(CCCN(Cc3ccccc3OC)C2)CC1` reads “inactive”; that for `CCCCCCCCCCCCCCCC[N+](C)(C)CCN(Cc1ccc(OC)cc1)c1ncccn1`, “inactive”; that for `CCOC(=O)c1cc(-c2ccccc2)sc1NC(=O)c1ccc(OC)cc1`, 7.94 µM (active).
Same read-out and setting: the result for `O=c1ccc(NS(=O)(=O)c2ccc(Cl)cc2)cn1Cc1ccc(Cl)c(Cl)c1` reads 0.251 µM (active); that for `C[C@H](NCCc1ccc(O)cc1)[C@@H](O)c1ccc(O)cc1`, “inactive”.
Still for that read-out and setting: the same measure for `Cn1c(=O)c(CCc2ccccc2)nc2cnc(Oc3ccccc3)nc21`: 25.1 µM (active); for `FC(F)(F)c1ccccc1-c1cc(NCc2cccs2)ncn1`: 0.794 µM (active).
Turning to `CO[C@H]1[C@H](O[C@H]2O[C@@H](C)[C@@H](O[C@@H]3C[C@](C)(O)[C@H](OC(=O)CC(C)C)[C@H](C)O3)[C@@H](N(C)C)[C@@H]2O)[C@@H](CC=O)C[C@@H](C)[C@@H](O)/C=C\C=C/C[C@@H](C)OC(=O)C[C@H]1OC(C)=O`, the AC50 result was “inactive”.
Still for that read-out and setting: the same measure for `CN(C)C(=O)Oc1cccc([N+](C)(C)C)c1`: “inactive”.
In the case of `O=C1[C@H]2O[C@@H]2[C@@H](O)[C@H]2[C@H]1CCn1c(=O)n(Cc3cc4c(cc3Cl)OCO4)c(=O)n12`, the activity, negative = inhibition was 14.6% [at 11.4 µM] (inactive).
Take `COc1ccc(CNc2ncnc3ccc(-c4cccc(NS(C)(=O)=O)c4)cc23)c(OC)c1`: the AC50 is 2.51 µM (active).
Still for that read-out and setting: the same measure for `N#Cc1c(-c2ccccc2)no[n+]1[O-]`: “inactive”; for `CCOC(=O)N1CCN(CC(=O)c2ccc3c(c2)CCN3)CC1`: 14.1 µM (active); for `OCCN1CCN(CCOc2cccc(Cl)c2)CC1`: “inactive”.
Regarding `Cc1noc(C)c1-c1nccc(Nc2ccc(F)cc2)n1`, the AC50 was 3.98 µM (active).
The same measure, in the same setting: the same measure for `CC(NC(=O)Cn1cnc([N+](=O)[O-])n1)c1ccccc1` (stereo unspecified): 39.8 µM (active); for `Cc1cccc(NC(=S)NNC(=O)c2csc3c2CCCC3)c1`: 10 µM (active); for `CCNc1ncc2nc(-c3cn(C)c4ccccc34)c(=O)n(Cc3ccc(F)cc3)c2n1`: “inactive”.
Same read-out and setting: the same measure for `COC(=O)c1cc2c(ccn2-c2ccc(F)cc2)n1CC(C)C`: 3.16 µM (active); for `COc1cccc(Cn2c(=O)c(-c3cccc(C#N)c3)nc3cnc(N4CCN(C)CC4)nc32)c1`: “inactive”.
The same measure, in the same setting: the same measure for `NC(=O)CCCC1=NS(=O)(=O)c2ccccc2N1`: “inactive”; for `CCCSc1nc(NCc2ccco2)c2c3c(sc2n1)COC(C)(C)C3`: 7.08 µM (active).
Regarding `COc1cc(C)ccc1OCCCOc1ccccc1Cl`, the AC50 is 1.12 µM (active).
For `Clc1ccc(Cl)c(SCCCN2CCNCC2)c1`, the activity, negative = inhibition was 11.4% [at 11.4 µM] (inactive).
In the case of `CC(C)[C@H](CO)Nc1nc(Nc2cc(N)cc(Cl)c2)c2ncn(C(C)C)c2n1`, the AC50 entry was “inactive”.
Same read-out and setting: the result for `COc1ccc(CNn2c(C)nc3ccccc3c2=O)cc1` reads 0.316 µM (active).
`COC(Cn1c(C)c(C(C)=O)c(C(C)=O)c1C)OC`: the AC50 result is “inactive”.
For `COc1ccccc1N1CCN(CCCCN2C(=O)CCC2=O)CC1`, the half-maximal activity concentration (AC50) was 10 µM (active).
On to `COC(=O)[C@@H]1C[C@H]1[C@@H](NC(=O)c1cnccn1)c1ccccc1`, for which the AC50 result was “inactive”.
On the same count and under the same terms, the result for `COC(=O)[C@@]1(Cc2ccc(F)cc2)[C@H]2c3cc(C(=O)N(C)C)n(Cc4ccc(C)c(F)c4F)c3C[C@H]2CN1C(=O)c1ccccc1` reads 15.8 µM (active).
For the compound `O=C(O)c1nn(-c2ccccc2)ccc1=O`, the AC50 result was “inactive”.
Consider `O=S(=O)(O)c1cc(O)c2c(N=Cc3ccccc3O)cc(S(=O)(=O)O)cc2c1`, for which the concentration at half-maximal activity (AC50) was 1.58 µM (active).
As to `CN(C)c1ccc(-c2ccc3ncnc(-n4ccnc4)c3c2)cc1`, the AC50 was 10 µM (active).
`COc1ccc(-c2cc3ccccc3n2CC(O)CNCCO)cc1` (stereo unspecified): the AC50 is 14.1 µM (active).
Take `c1ccc(CN(CC2=NCCN2)c2ccccc2)cc1`: the AC50 result was “inactive”.
Regarding `CC1(C)[C@@H]2CC[C@]1(C)[C@@H](OC(=O)CSC#N)C2`, the activity, negative = inhibition was -26.6% [at 11.4 µM] (inactive).
In the case of `CCNC(=S)NNC(=O)c1cc(C2CC2)nc2ccccc12`, the AC50 was 28.2 µM (active).
On the same count and under the same terms, the result for `COC(=O)C1=C(CSc2nncn2C)NC(=O)NC1c1ccc(F)cc1` (stereo unspecified) reads “inactive”; that for `COc1ccccc1CN1CCCC2(CCN(C(=O)c3cnccn3)CC2)C1`, “inactive”; that for `CCN(C(=S)Nc1ccccc1F)C1CCCCC1`, 3.98 µM (active).
For the compound `COc1ccccc1-c1nc(NC2CC2)c2ccccc2n1`, the AC50 result is “inactive”.
Same read-out and setting: the same measure for `COC(=O)c1ccccc1N/C=C1\CCc2c(c(C)nn2-c2ccccn2)C1=O`: 1.26 µM (active).
On the same count and under the same terms, the same measure for `COC(=O)[C@@]1(Cc2ccc(F)cc2)[C@@H]2C(=CC(=O)[C@H]2CC(=O)C(=O)N(C)C)CN1C(=O)c1ccccc1`: 25.1 µM (active); for `O=C(c1ccc(S(=O)(=O)N2CCCCCC2)cc1)N1CCC(CN2C(=O)c3cccc4cccc(c34)C2=O)CC1`: “inactive”; for `c1ccn(-c2ccc(N3CCOCC3)cc2)c1`: “inactive”.
Take `CCCS(=O)(=O)N1CCCC(C(=O)NCCCOCC)C1` (stereo unspecified): the AC50 entry is “inactive”.
The same measure, in the same setting: the result for `Cc1ccc(OCC(O)Cn2c3ccccc3c3ccccc32)cc1` (stereo unspecified) reads 1.26 µM (active).
Same read-out and setting: the result for `O=C(c1cc(C(F)(F)F)cc(C(F)(F)F)c1)N1CCC2(CC1)CN(c1ccccn1)C2` reads “inactive”.
`CCNc1ncc2nc(-c3cn(C)c4ccccc34)c(=O)n(CCC#N)c2n1`: the AC50 entry was “inactive”.
Same read-out and setting: the same measure for `CCCCOC(OCCCC)[C@H](O)CSc1ccc2ccccc2c1`: 3.16 µM (active); for `O=C(NCC1CCCO1)/C(=C\c1ccco1)NC(=O)c1ccccc1` (stereo unspecified): “inactive”.
On the same count and under the same terms, the result for `C[N+]1(C)CCc2cc3c(cc2[C@@H]1[C@@H]1C(=O)Oc2c1ccc1c2OCO1)OCO3` reads “inactive”; that for `Nc1nonc1-n1nncc1-c1ccccc1`, 6.31 µM (active).
Regarding `COC(=O)COc1ccc(/C=C2/SC(=O)N(CC(=O)N3CCCC3)C2=O)cc1Br`, the AC50 result was “inactive”.
`Cc1ccc(C(=O)c2cn[nH]c2-c2cc(Cl)ccc2O)cc1`: the AC50 is 0.708 µM (active).
